Hits are enriched below; roughly 1.4% of the tested compounds scored in any of these assays.
AmpC inh no detg – qHTS Inhibitors of AmpC Beta-Lactamase (assay without detergent) | P00811 | AmpC nitrocefin hydrolysis, absorbance 480 nm, 0.0001% Triton | Potency, µM (highest dose often 57.1 µM), without a hit: at the top dose activity change, negative = inhibition, most hits filed as inhibitors | 330,000 tested, 0.52% active | AID 485341, 2010;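 note: plate controls were no compound for no effect and no enzyme for full effect; nearly all actives have a fitted effect of over 20% in size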
Target sequence (P00811 whole entry, looked up): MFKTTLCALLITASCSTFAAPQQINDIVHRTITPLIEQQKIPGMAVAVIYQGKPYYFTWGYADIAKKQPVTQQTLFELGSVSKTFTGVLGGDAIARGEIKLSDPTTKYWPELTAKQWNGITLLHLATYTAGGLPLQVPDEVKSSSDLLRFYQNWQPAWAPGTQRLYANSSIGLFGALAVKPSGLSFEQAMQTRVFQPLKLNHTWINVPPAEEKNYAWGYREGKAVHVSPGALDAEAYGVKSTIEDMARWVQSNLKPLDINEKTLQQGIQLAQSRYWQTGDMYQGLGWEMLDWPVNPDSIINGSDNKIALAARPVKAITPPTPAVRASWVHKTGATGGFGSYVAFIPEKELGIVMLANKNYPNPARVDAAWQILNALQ
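20 mM phosphate pH 7.0 + 0.01% (detergent screen) or 0.0001% Triton X-100; 5.3 nM AmpC reagent; cpd preinc 15 min RT; nitrocefin (800 uM stock) to start; A480 q20 s × 4 min; Activity was normalised to no-enzyme and no-compound control wells.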
FBPA Giardia inh – qHTS Assay for Inhibitors of Fructose-1,6-bisphosphate Aldolase from Giardia Lamblia | A8B2U2 | purified Giardia FBPA | Potency, µM (titrated, usually from 59.6 µM), for inactives: top-dose activity, negative = inhibition, most hits filed as inhibitors | 290,000 tested, 0.71% active | AID 2451, 2010; note: nearly all actives have a fitted effect of over 55% in size
Target sequence (A8B2U2 whole entry, looked up): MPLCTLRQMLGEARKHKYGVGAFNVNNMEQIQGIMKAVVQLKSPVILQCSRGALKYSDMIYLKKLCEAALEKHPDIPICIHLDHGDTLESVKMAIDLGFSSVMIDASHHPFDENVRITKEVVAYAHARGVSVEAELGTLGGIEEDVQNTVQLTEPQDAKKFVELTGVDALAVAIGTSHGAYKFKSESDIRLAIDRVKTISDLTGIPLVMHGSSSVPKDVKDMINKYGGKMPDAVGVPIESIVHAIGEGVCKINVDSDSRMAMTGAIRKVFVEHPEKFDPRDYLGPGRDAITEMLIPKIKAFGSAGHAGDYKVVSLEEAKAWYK
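Giardia FBPA (40 nM reagent) was preincubated 10 min at RT with compound (up to 57.5 uM final), then substrate plus GAPDH/TPI/NAD/arsenate coupling system with diaphorase/resazurin was added; resorufin fluorescence (525/598 nm) was read after 20 min.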
AmpC detergent – qHTS Inhibitors of AmpC Beta-Lactamase (assay with detergent). P00811. AmpC hydrolysis of nitrocefin, absorbance 480 nm, 0.01% Triton. Potency, µM (doses to about 114 µM), inactives show at the top dose activity change, negative = inhibition, actives largely listed as inhibitors. 370,000 tested, 0.041% active. AID 485294, 2010;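 note: 0% = no-compound wells and -100% = no-enzyme wells; nearly all actives have a fitted effect of over 25% in size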
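AmpC (5.3 nM in the dispensed reagent) in 20 mM phosphate pH 7.0 with 0.01% (detergent screen) or 0.0001% Triton X-100 was preincubated with compounds for 15 min at room temperature. Nitrocefin was then added from an 800 uM solution, and hydrolysis was followed at 480 nm.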
RE007 growth inh – qHTS Assay for Inhibitors of the HIV-1 protein Vpr; S. pombe RE007 Vpr strain, BacTiter-Glo ATP luminescence, 24 h; Potency, µM (titrated, usually from 92.2 µM), for the others: top-dose activity change, negative = less growth, hits mostly inhibitors; 360,000 tested, 0.21% active; AID 651644, 2012; active = well fitted falling curve with a large enough effect; inconclusive = small, poorly fitted or top-dose-only effect; inactive = no such curve, though single readings can be large or run the other way; note: nearly all actives have a fitted effect of over 50% in size
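Fission yeast strain RE007, carrying one chromosomally integrated HIV-1 vpr copy, was seeded at OD 0.01 in PMG+AL medium with 23 nL pinned compound. After 24 h at 30 °C and 99% humidity, viability was read by BacTiter-Glo luminescence.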
TbPYK inhibitor – qHTS of Trypanosoma Brucei Inhibitors; pyruvate kinase (Trypanosoma brucei), Q57TT1; TbPYK enzyme, Kinase-Glo Plus ATP luminescence, 45 min; Potency, µM (series often up to 76.8 µM), inactives show at the top dose activity, negative = inhibition, most hits filed as inhibitors; 410,000 tested, 0.12% active; AID 624173, 2012; note: nearly all actives have a fitted effect of over 50% in size
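Luminescent Kinase-Glo Plus end-point after 45 min room-temperature reaction of T. brucei pyruvate kinase started with 130 uM ADP (final). Buffer TEA 50 mM pH 7.2 with KCl, MgCl2, BSA, Tween-20; titration-based qHTS with fitted concentration-effect curves.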
LmPK inh – qHTS Assay for Inhibitors of Leishmania Mexicana Pyruvate Kinase (LmPK); Q27686; purified LmPK, Kinase-Glo ATP luminescence, 1 h; Potency, µM (titrated, usually from 57.5 µM), for the others: top-dose activity change, negative = inhibition, usual class: inhibitors; 290,000 tested, 0.37% active
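Pyruvate kinase activity monitored as ATP production (luciferase luminescence). Conditions: 0.1 nM enzyme, 0.5 mM PEP, 0.1 mM ADP, 1 h, RT; normalized against uninhibited and no-enzyme wells.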
Starred values were filed as active, the others as inactive; ? = inconclusive; . = not tested or not shown; ! = not active in a repeat; [ ] = remark or other dose. Unless noted, calls come from the whole dose curve; as a rule, active = well fitted curve in the direction sought with a large enough effect; inconclusive = small, poorly fitted or top-dose-only effect, or another doubt; inactive = no such curve, though single readings can be large; an effect the other way counts as inactive or inconclusive. Unless noted, % is set by controls: 0 for no effect and ±100 for the full control effect; potency is the fitted concentration of half-maximal effect.

SMILES	AmpC inh no detg	FBPA Giardia inh	AmpC detergent	RE007 growth inh	TbPYK inhibitor	LmPK inh
CCOC(=O)c1c(CN2CCN(c3ccccc3)CC2)oc2ccc(O)cc12	-19%	-8%	-12%	20%	-6%	-6%
Nc1ccccc1C(=O)/C=C/c1ccc2c(c1)OCO2	7%	0%	1%	?	2%	14µM*
C=CCN(CC=C)C(=S)Nc1ccc2nsnc2c1	-20%	10µM*	4%	5%	0%	-6%
O=Nc1c(-c2ccccc2)cc2ccccn12	120%	-29%	-9%	13µM*	-2%	-6%
NC(=O)c1ccsc1NC(=O)CSc1nnc(Nc2ccccc2)s1	14µM*	-11%	2%	-6%	-6%	1%
Cc1ccc(NCCC(=O)c2cccc([N+](=O)[O-])c2)c(C)c1	20µM*	4%	5%	5.6µM*	-6%	0%
CSc1ccc(C(=S)N2CCN(C)CC2)cc1	-12%	-23%	1%	8%	?	-4%
Cn1c(SCC(=O)Nc2ccc(F)cc2F)nnc1-c1cccnc1	0.32µM*	0%	?	2%	-4%	8%
CC1CCc2nn(CC(=O)NCCN3CCCCC3C)cc2C1 (stereo not drawn)	28µM*	2%	-4%	21%	3%	3%
O=C(/C=C/c1ccc2c(c1)OCO2)c1ccccc1	.	5%	.	.	.	.
Cc1cc(C(F)F)nn1CC(=O)NC1C(=O)N2C(C(=O)O)=C(CSc3nnnn3C)CSC12 (stereo not drawn)	-23%	?	5%	-2%	-15%	-4%
CCC1CN(C(=O)N2CCC(C(=O)N3CCN(c4ccccc4F)CC3)CC2)c2ccccc2O1 (stereo not drawn)	.	.	-5%	.	2%	.
Cc1cc(C(=O)CSc2nncs2)c(C)n1-c1ccc2c(c1)OCO2	0.28µM*	-17%	?	10%	-9%	-8%
O=C(Oc1c(-c2ccccc2)oc2ccccc2c1=O)c1ccccc1	-19%	1%	?	-16%	2%	3%
CCc1nc2ccccc2n1CCCCOc1ccc(Cl)cc1	.	.	-7%	.	0%	.
Brc1ccc(CSc2ncnc3nc[nH]c23)cc1	0%	-1%	-7%	0%	-2%	-1%
COc1cc(SSc2cc(OC)cc([N+](=O)[O-])c2N)c(N)c([N+](=O)[O-])c1	-34%	?	-3%	?	2.8µM*	16%
CC(=O)c1ccc(NC(=O)CC2Nc3cccc4cccc(c34)NC2=O)cc1 (stereo not drawn)	16µM*	?	?	-6%	-5%	3%
CCc1cnc2c(c1SCC(=O)c1ccc(OC)cc1)c(=O)n(C)c(=O)n2C	.	.	3%	.	0%	.
COc1ccc(/C=N/NC(=S)Nc2ccccc2)cc1COc1ccccc1F	14µM*	-2%	-4%	.	.	-1%
COc1ccc(CN(C)S(=O)(=O)c2nnc(NC(=O)c3ccccc3OC)s2)cc1OC	20%	-17%	-6%	-2%	-5%	3%
Cc1cccc(-n2c(C)nc3cc(C(=O)NC4CCCCCC4)ccc32)c1	.	.	6%	.	-2%	.
Cc1ccc(N=c2ssnc2Cl)cc1	-53%	?	-22%	-92%	28µM*	-16%
O=c1[nH]c(=S)n(-c2ccc(Br)cc2)c2ncccc12	.	.	.	-8%	-4%	.
CCOc1ccc(N=Nc2c(=O)[nH]n3c(=O)cc(C)[nH]c23)cc1	-18%	-14%	?	?	-12%	14µM*
SMILES	AmpC inh no detg	FBPA Giardia inh	AmpC detergent	RE007 growth inh	TbPYK inhibitor	LmPK inh
CCCc1nc(SCC(=O)N2CCCc3ccccc32)c2c(=O)n(C)c(=O)n(C)c2n1	40µM*	8%	-4%	5%	5%	2%
CC(=NNC(=S)N1CC2CCC(CC2)C1)c1cccc(C)n1	.	.	.	?	-19%	.
CC(=O)c1ccc(NS(=O)(=O)c2ccc3[nH]c(=O)[nH]c3c2)cc1	.	.	-10%	.	-15%[15.4 µM]	.
Cc1ccc(CNC(=O)CCc2nnc3n(C)c(=O)c4sccc4n23)cc1	.	.	-4%	.	-1%	.
O=C(CN1C(=O)CCSc2ccccc21)N1CCC2(CC1)OCCO2	0.28µM*	-2%	3%	20%	-5%	0%
Fc1ccc(/C=C2\CCCC3=C2NC(=S)NC3c2ccc(F)cc2)cc1 (stereo not drawn)	14µM*	-5%	-14%	.	.	2%
CCCCCCCCCCCC[n+]1ccc2ccccc2c1	.	.	.	.	-10%	.
Cc1ccc2occ(-c3cc(-c4ccc(F)cc4)nc4c3COc3ccc(F)cc3-4)c(=O)c2c1	.	.	-2%	.	-3%	.
Cc1[nH]c2ccc(-c3n[nH]c(=S)n3Cc3ccccc3)cc2c1C	11µM*	8%	-1%	-4%	?	-26%
Cc1cccc(NC(=O)CSc2nc3ccc(NC(=O)c4ccco4)cc3s2)c1	.	.	16%	.	0%	.
CCN1/C(=N\N)c2cccc3cccc1c23	-16%	10µM*	-2%	-22%	-24%	-12%
CCOc1ccccc1CNC(=O)c1cccc(NC(=O)c2nsc3ccccc23)c1	.	.	17%	.	6%	.
CC(C)N1[N]C(=C2C=c3cc(O)ccc3=N2)c2c(N)ncnc21	.	.	.	.	6%	.
CCOC(=O)c1cccc(NC(=O)NC(C)c2c(-n3cccc3)sc3c2CCN(C)C3)c1 (stereo not drawn)	.	.	-5%	.	4%	.
COc1ccc(C(=O)Nc2cccc(NC(C)=O)c2)cc1	.	.	.	9%	-11%	.
C=CCC1=C(C)C(OC(=O)C2C(C=C(C)C)C2(C)C)CC1=O (stereo not drawn)	.	.	.	.	-4%[157 µM]	.
Cc1ccc(Cl)cc1NC(=O)c1ccc(Cn2cc(Cl)cn2)cc1	11µM*	-5%	-10%	-8%	15%	4%
COc1ccc(OC)c(-n2c(-c3cccc(S(=O)(=O)N(C)C)c3)n[nH]c2=S)c1	-16%	-11%	-1%	7%	-29%	?
